Experiment [1] in a line: Nuclear factor erythroid 2-related factor 2/antioxidant responsive element (Nrf2/ARE) small molecule agonists: qHTS cell viability counter screen in human keratinocytes (AID 1919968; active = well fitted curve in the direction sought with a large enough effect in the repeat runs; an effect the other way counts as inactive or inconclusive; note: nearly all actives have a fitted effect of over 55% in size). An outline of the steps: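 Viability counter-screen: KeratinoSens reporter cells, DMSO-delivered compounds, 23 h at 37 C, CellTiter-Fluor fluorescence.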
Background: In qHTS, concentration-response curves come from the screen itself.

Experiment [2] is described as follows: Nuclear factor erythroid 2-related factor 2/antioxidant responsive element (Nrf2/ARE) small molecule agonists: luciferase reporter gene qHTS assay in human keratinocytes (AID 1919969). Note: nearly all actives have a fitted effect of over 35% in size. Note: potency is the fitted concentration of half-maximal effect. On the technique in general: In a reporter assay the amount or activity of a reporter protein is the signal.
Experiment [3] has as its target Gonadotropin-releasing hormone receptor (Homo sapiens) (UniProt P30968). The experiment in a line: Human gonadotropin-releasing hormone receptor (GnRHR) small molecule agonists, calcium flux assay in GnRHR-HEK293 cells (AID 1920063). Note: nearly all actives have a fitted effect of over 35% in size. The gist of the method: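 Tox21-format agonist screen using human GnRHR-expressing HEK293 cells and a fluorescent calcium dye; kinetic 3-min fluorescence reading after compound addition, 15-point concentration series run in triplicate.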

Experiment [4] addresses KiSS-1 receptor (Homo sapiens) (UniProt Q969F8). The experiment is described as follows: Human kisspeptin (KISS1R) small molecule agonists, calcium flux assay in KISS1R-HEK293 cells (AID 1920064; active = well fitted curve in the direction sought with a large enough effect in the repeat runs; an effect the other way counts as inactive or inconclusive). An outline of the steps:
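Intracellular calcium mobilization in KISS1R-HEK293 cells was recorded by fluorescence (Ex/Em 480/540) for 3 min following compound addition to cells pre-loaded 1 h with calcium dye.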
On the technique in general: Calcium flux is commonly read through the fluorescence of an indicator in the cells.

Experiment [5] can be described thus: G protein-coupled receptor (GPCR) small molecule agonists, calcium flux assay: HEK293 wild type cell line counter screen (AID 1920065). The gist of the method: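 In this agonist-mode screen, ATP is the positive control and DMSO the vehicle. Cells grow 18 h before a 1 h dye incubation at 37 C; signal is taken at Ex/Em 480/540 over 3 min.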
Experiment [6] in a line: p53 small molecule agonists, cell-based qHTS assay with human liver microsomes (AID 1963577).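 Note: p53 response element beta-lactamase reporter cells with liver microsomes plus NADPH.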 An outline of the steps:
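16 h, 37 C exposure of p53RE-bla cells to compounds with human liver microsomes and NADPH (0.5 mg/mL final each); detection via LiveBLAzer mixture, 2 h dark at room temperature.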

Experiment [7] in a line: p53 small molecule agonists, cell-based qHTS assay with rat liver microsomes (AID 1963578). An outline of the steps:
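With rat liver microsomes and NADPH present (0.5 mg/mL final each), p53RE-bla cells are treated with compound for 16 h at 37 C. LiveBLAzer detection mixture is then applied for 2 h at room temperature in the dark.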

Experiment [8] in a line: p53 small molecule agonists, cell-based qHTS assay with human liver microsomes: qHTS cell viability counter screen (AID 1963579). Note: nearly all actives have a fitted effect of over 45% in size. An outline of the steps: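 In this multiplexed counter screen, the reporter plates were subsequently treated with CellTiter-Glo so that cell viability, reflected by luminescence, could be recorded for p53RE-bla cells dosed 16 h with compounds under microsomal activation (HLM and NADPH).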

The nature of experiment [9]: p53 small molecule agonists, cell-based qHTS assay with rat liver microsomes: qHTS cell viability counter screen (AID 1963580). Note: nearly all actives have a fitted effect of over 45% in size. The gist of the method: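 Viability is assessed in parallel with the p53 reporter read: HCT-116 p53RE-bla cells receive compounds plus rat microsomes and NADPH (0.5 mg/mL final apiece), incubate 16 h at 37 C, and then CellTiter-Glo luminescence is recorded.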

Experiment [10] can be described thus: p53 small molecule agonists, cell-based qHTS assay: qHTS cell viability counter screen (AID 1963581). Note: nearly all actives have a fitted effect of over 45% in size. The gist of the method: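 Compounds are pinned onto HCT-116 p53RE-bla cells and left 16 h at 37 C. Following the reporter FRET read, ATP is quantified by CellTiter-Glo luminescence after 30 min at room temperature.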
Experiment [11] is described as follows: p53 small molecule agonists, cell-based qHTS assay (AID 1963582; active = well fitted activation curve with a large enough effect in the signal ratio in the repeat runs, not every such curve was filed as active; the % refers to the signal ratio). An outline of the steps: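 Agonist activity was scored from beta-lactamase FRET fluorescence in p53RE-bla cells treated 16 h at 37 C with compounds in DMSO, substrate incubation being 2 h at room temperature.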
The target of experiment [12] is 5-hydroxytryptamine receptor 2A (Homo sapiens) (UniProt P28223). The experiment is described as follows: 5-hydroxytryptamine receptor 2A (HTR2A) small molecule antagonists, cell-based qHTS assay (AID 1963586). Note: nearly all actives have a fitted effect of over 45% in size. Note: potency is the fitted concentration of half-maximal effect. An outline of the steps: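 Antagonist-mode intracellular calcium assay: DOI (4 nM) added after 5 min compound pre-incubation at room temperature to dye-loaded HTR2A-CHO cells. Fluorescence followed for 3 min, sampled every second.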

For experiment [13] the target is unchanged. The experiment is described as follows: 5-hydroxytryptamine receptor 2A (HTR2A) small molecule agonists, cell-based qHTS assay (AID 1963587). Note: nearly all actives have a fitted effect of over 30% in size. Note: potency is the fitted concentration of half-maximal effect. The gist of the method:
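CHO cells stably expressing human HTR2A, plated 18 h, loaded with calcium dye 1 h at 37 C. Agonist mode: compounds added and intracellular calcium fluorescence recorded kinetically for 2 min at 1 sec intervals.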

Experiment [14] has as its target Muscarinic acetylcholine receptor M1 (Homo sapiens) (UniProt P11229). The experiment in a line: Cholinergic receptor muscarinic 1 (CHRM1) small molecule antagonists, cell-based qHTS assay (AID 1963588). Note: nearly all actives have a fitted effect of over 40% in size. An outline of the steps: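 CHRM1-CHO calcium-flux assay, antagonist mode. Cells were seeded 18 h, dye-loaded 1 h at 37 C and given compound for 5 min at RT, then acetylcholine was added at 50nM. FDSS fluorescence was read 3 min; 15 concentrations, three runs.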

Experiment [15] shares this target. The experiment is described as follows: Cholinergic receptor muscarinic 1 (CHRM1) small molecule agonists, cell-based qHTS assay (AID 1963589). Note: nearly all actives have a fitted effect of over 35% in size. An outline of the steps: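 Stable CHRM1-CHO cells (human receptor) were incubated 18 h, dye-loaded for 1 h at 37 C and exposed to test compounds for agonist activity, with calcium-dependent fluorescence followed kinetically.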

A short description of experiment [16]: cAMP Responsive Elements (CRE) small molecule agonists, cell-based qHTS assay (AID 1963590). The gist of the method: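 FRET-based beta-lactamase readout (LiveBLAzer B/G, 2 h RT) quantified CRE activation in HEK 293T CRE-bla cells after 3 h treatment with DMSO-dissolved compounds.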
The nature of experiment [17]: cAMP Responsive Elements (CRE) small molecule antagonists, cell-based qHTS assay (AID 1963591; active = well fitted inhibition curve with a large enough effect in the signal ratio in the repeat runs, not every such curve was filed as active; the % refers to the signal ratio). An outline of the steps: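 qHTS in CRE-bla HEK 293T cells: compound in DMSO, then 0.25 uM NKH477 (final), 3 h at 37 °C/5% CO2; beta-lactamase FRET read-out after 2 h substrate incubation.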
The target in experiment [18] is D(2) dopamine receptor (Homo sapiens) (UniProt P14416). The experiment is described as follows: Dopamine D2 receptor (DRD2) small molecule agonists, cell-based qHTS assay (AID 1963594). Note: nearly all actives have a fitted effect of over 35% in size. The gist of the method:
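HEK293 cells stably expressing human DRD2, pre-treated with PDE inhibitor Ro20-1724 (0.1 mM final) and compound 10 min at room temperature, then stimulated with NKH477 (200nM […]) for 30 min. cAMP read by HTRF (665/620 nm).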

Experiment [19] shares this target. The experiment in a line: Dopamine D2 receptor (DRD2) small molecule antagonists, cell-based qHTS assay (AID 1963595; active = well fitted inhibition curve with a large enough effect in the signal ratio in the repeat runs, with a control signal flat; the % refers to the signal ratio; note: potency is the fitted concentration of half-maximal effect). The gist of the method:
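Cells were plated and grown for 24 h at 37 °C. Ro20-1724 (0.1 mM final) went in first, then compound for 10 min. NKH477 (200 nM) with quinpirole (12 nM) followed for 30 min at RT, then HTRF detection reagents for 1 h.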

Experiment [20] addresses Beta-2 adrenergic receptor (Homo sapiens) (UniProt P07550). The experiment in a line: Adrenergic beta2 receptor (ADRB2) small molecule antagonists, cell-based qHTS assay (AID 1963592). Note: series mostly up to about 92 µM; nearly all actives have a fitted effect of over 50% in size. The gist of the method: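 Cells (CHO, stable ADRB2 overexpression) incubated 18-20hr at 37C; compounds added from DMSO; agonist mix (1nM isoproterenol, 100uM IBMX, 25uM Ro-20-1724) added; 0.5hr RT; d2-cAMP and anti-cAMP-cryptate added; 1hr RT; 665/615 nm read.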

We go through 7 compounds from PubChem BioAssay (Tox21).

A number with no mark means an inactive call. Records with an inconclusive call do not appear. The source made the active and inactive calls. Unless noted, calls come from the whole dose curve.

Sequence of Muscarinic acetylcholine receptor M1 (Homo sapiens) (P11229 whole entry, looked up): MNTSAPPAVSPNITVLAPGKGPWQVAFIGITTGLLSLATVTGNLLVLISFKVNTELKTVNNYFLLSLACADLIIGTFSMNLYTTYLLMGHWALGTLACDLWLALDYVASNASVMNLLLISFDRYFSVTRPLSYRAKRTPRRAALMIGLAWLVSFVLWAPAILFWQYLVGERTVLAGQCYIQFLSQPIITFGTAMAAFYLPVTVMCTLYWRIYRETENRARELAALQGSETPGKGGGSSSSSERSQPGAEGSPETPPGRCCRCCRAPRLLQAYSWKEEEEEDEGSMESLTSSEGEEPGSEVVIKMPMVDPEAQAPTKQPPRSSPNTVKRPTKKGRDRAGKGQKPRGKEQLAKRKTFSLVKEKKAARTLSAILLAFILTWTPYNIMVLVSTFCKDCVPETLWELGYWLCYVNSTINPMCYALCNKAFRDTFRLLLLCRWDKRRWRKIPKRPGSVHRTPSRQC
Sequence of KiSS-1 receptor (Homo sapiens) (Q969F8 whole entry, looked up): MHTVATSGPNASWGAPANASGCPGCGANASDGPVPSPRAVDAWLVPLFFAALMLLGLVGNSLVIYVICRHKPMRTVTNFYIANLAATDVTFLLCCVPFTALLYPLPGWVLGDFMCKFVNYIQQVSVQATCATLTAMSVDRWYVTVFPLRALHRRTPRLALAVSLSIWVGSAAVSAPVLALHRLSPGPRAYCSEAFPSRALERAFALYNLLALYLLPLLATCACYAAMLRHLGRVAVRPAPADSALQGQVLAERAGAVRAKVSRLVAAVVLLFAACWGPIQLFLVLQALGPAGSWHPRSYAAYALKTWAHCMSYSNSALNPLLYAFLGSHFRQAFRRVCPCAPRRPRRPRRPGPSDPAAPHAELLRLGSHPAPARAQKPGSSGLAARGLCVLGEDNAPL
Sequence of 5-hydroxytryptamine receptor 2A (Homo sapiens) (P28223 whole entry, looked up): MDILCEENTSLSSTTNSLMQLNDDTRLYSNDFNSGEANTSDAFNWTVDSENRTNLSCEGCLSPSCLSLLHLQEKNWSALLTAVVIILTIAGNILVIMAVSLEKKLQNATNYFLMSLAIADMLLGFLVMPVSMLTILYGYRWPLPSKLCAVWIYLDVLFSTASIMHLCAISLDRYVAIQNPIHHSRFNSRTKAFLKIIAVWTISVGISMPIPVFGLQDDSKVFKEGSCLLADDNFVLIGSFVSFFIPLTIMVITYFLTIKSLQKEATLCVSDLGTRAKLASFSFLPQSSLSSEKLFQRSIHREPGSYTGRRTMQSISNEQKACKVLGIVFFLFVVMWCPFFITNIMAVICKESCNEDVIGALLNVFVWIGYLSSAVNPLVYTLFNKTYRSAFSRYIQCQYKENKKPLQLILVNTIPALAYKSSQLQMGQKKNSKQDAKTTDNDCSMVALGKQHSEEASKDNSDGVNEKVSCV
Sequence of Beta-2 adrenergic receptor (Homo sapiens) (P07550 whole entry, looked up): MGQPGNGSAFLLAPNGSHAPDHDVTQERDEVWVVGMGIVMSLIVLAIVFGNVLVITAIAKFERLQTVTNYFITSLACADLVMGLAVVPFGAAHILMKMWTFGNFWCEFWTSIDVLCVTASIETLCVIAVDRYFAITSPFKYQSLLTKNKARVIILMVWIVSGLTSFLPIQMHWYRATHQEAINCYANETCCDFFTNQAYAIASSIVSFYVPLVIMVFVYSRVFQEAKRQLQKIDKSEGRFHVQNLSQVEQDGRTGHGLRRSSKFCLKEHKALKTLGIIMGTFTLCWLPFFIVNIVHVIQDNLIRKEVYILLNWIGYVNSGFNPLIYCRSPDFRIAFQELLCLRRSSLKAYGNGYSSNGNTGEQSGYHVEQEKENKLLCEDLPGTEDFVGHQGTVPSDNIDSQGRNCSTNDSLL
Sequence of D(2) dopamine receptor (Homo sapiens) (P14416 whole entry, looked up): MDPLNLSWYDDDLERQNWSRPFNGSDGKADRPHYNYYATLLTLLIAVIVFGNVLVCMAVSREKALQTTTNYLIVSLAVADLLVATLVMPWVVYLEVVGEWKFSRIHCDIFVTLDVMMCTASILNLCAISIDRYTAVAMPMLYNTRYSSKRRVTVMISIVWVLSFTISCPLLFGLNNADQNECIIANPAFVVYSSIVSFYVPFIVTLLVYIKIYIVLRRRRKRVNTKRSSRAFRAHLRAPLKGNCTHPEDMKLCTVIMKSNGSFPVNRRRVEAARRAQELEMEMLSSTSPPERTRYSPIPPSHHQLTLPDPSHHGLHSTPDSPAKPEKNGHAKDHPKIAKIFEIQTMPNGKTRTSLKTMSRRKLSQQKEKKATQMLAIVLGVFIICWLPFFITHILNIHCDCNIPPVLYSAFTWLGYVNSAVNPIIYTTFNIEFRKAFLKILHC
Sequence of Gonadotropin-releasing hormone receptor (Homo sapiens) (P30968 whole entry, looked up): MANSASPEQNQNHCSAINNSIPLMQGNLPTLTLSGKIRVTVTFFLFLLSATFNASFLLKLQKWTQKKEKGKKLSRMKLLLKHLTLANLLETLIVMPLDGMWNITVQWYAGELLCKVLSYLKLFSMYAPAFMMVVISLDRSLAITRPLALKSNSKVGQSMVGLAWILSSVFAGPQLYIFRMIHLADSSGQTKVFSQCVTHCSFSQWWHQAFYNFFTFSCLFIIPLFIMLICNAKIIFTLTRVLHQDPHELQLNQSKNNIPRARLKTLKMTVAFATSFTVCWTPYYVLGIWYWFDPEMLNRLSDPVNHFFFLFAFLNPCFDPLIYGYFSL

As for `COc1cc(CCN)cc(OC)c1OC`, the Potency result in [1], in experiment [2], in [3], in [4], in experiment [5] and in [6] was “inactive” in each case. Also, the Potency entry in experiment [7], in experiment [8], in experiment [9], in experiment [10], in experiment [11] and in [14] was “inactive” each time. Besides, the Potency result in experiment [15], in [16], in [17], in experiment [18] and in experiment [19] was “inactive” in each case. For the same compound, the Potency in experiment [12] is 0.182 µM (active); in [13], 0.0752 µM (active).

With `CN(C)CCc1c[nH]c2ccc(O)cc12`, the Potency result in experiment [1], in experiment [3], in experiment [4], in experiment [5], in [6] and in [7] was “inactive” each time. The Potency entry in experiment [8], in experiment [9], in experiment [10], in [11], in experiment [12] and in experiment [14] was “inactive” each time. The Potency result in experiment [15], in [16] and in [17] was “inactive” each time. Further, in experiment [2], the Potency was 67 µM (active).

On to `Cc1cc(Cl)ccc1O[C@H](C)C(=O)O`, for which the Potency result in [1], in [2], in experiment [3], in [4], in experiment [5] and in [6] was “inactive” in each case. For the same compound, the Potency result in experiment [7], in [8], in experiment [9], in experiment [10], in [11] and in [12] was “inactive” in each case. Further, the Potency entry in experiment [13], in experiment [15], in experiment [17], in experiment [20], in experiment [18] and in experiment [19] was “inactive” in each case.

As for `Oc1ccccc1Br`, the Potency result in experiment [1], in experiment [2], in [3], in [4], in experiment [5] and in [6] was “inactive” throughout. Moreover, the Potency entry in experiment [7], in experiment [8], in experiment [9], in experiment [10], in experiment [11] and in experiment [12] was “inactive” in each case. Further, the Potency result in experiment [13], in [14], in experiment [15], in [16], in [20] and in experiment [18] was “inactive” in each case. Also, the Potency entry in experiment [19] was “inactive”.

Consider `O=C(Cl)C(Cl)(Cl)Cl`, for which the Potency entry in [1], in [2], in [3], in [4], in experiment [5] and in [6] was “inactive” each time. Also, the Potency result in [7], in experiment [8], in experiment [9], in [10], in experiment [11] and in experiment [12] was “inactive” in each case. Besides, the Potency result in experiment [13], in experiment [14], in experiment [15], in experiment [16], in experiment [17] and in experiment [18] was “inactive” each time. Besides, the Potency entry in experiment [19] was “inactive”.

On to `CC1(C)[C@H](/C=C2\CCSC2=O)[C@@H]1C(=O)OCc1coc(Cc2ccccc2)c1`, for which the Potency entry in experiment [1], in [3], in experiment [4], in experiment [5], in experiment [6] and in experiment [7] was “inactive” in each case. For the same compound, the Potency result in experiment [8], in experiment [9], in experiment [10], in experiment [11], in experiment [13] and in [14] was “inactive” each time. Moreover, the Potency result in experiment [15], in [20], in experiment [18] and in experiment [19] was “inactive” in each case. The Potency in [2] was 61.1 µM (active); in [12], 2.65 µM (active).

With `CC(C)NCC(O)c1ccc(N)c(C#N)c1` (configuration not stated), the Potency result in experiment [1], in [2], in [3], in experiment [4], in experiment [5] and in [6] was “inactive” each time. Further, the Potency entry in experiment [7], in [8], in [9], in [10], in experiment [11] and in experiment [14] was “inactive” in each case. Besides, the Potency entry in experiment [15], in [17] and in experiment [18] was “inactive” each time. For the same compound, the figures for the Potency in [12], in experiment [13] and in experiment [19] were 18.3 µM (active), 7.56 µM (active) and 0.0047 µM (active), respectively.
